Test results published in PubChem BioAssay (NCI).
Compounds without any hit were thinned out: in the full panel of roughly 83,000, 20% have a hit.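 Method: cells in 96-well plates; compound added at one concentration; 48 h incubation; percent growth measured; values under 10 scored active.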 Calls of active or inactive are those of the source.

Key:
Experiment in all cases: NCI-60 one-dose screen, 48 h (100 = growth as untreated, 0 = no growth, -100 = all killed)
SK-MEL-2 melanoma = details: 10 µM unless noted
EKVX NSCLC = details: 10 µM unless noted
SN12C renal = details: 10 µM unless noted
UO-31 renal = details: 10 µM unless noted
TK-10 renal = details: 10 µM unless noted
ACHN renal = details: 10 µM unless noted
A498 renal = details: 10 µM
CCRF-CEM leukemia = details: 10 µM unless noted
MOLT-4 leukemia = details: 10 µM unless noted
SR leukemia = details: 10 µM unless noted
RPMI-8226 leukemia = details: 10 µM unless noted
OVCAR-8 ovarian = details: 10 µM unless noted
OVCAR-5 ovarian = details: 10 µM unless noted
OVCAR-4 ovarian = details: 10 µM unless noted
SK-OV-3 ovarian = details: 10 µM unless noted
IGROV1 ovarian = details: 10 µM unless noted
OVCAR-3 ovarian = details: 10 µM unless noted
HS 578T breast = details: 10 µM unless noted
HL-60(TB) leukemia = details: 10 µM unless noted

Measured: growth

O=NN1CCCc2cccc(O)c21
active: SR leukemia 1.91%
inactive: SK-MEL-2 melanoma 56.1% | EKVX NSCLC 69.4% | SN12C renal 21.7% | UO-31 renal 20.9% | TK-10 renal 95.9% | ACHN renal 17.2% | A498 renal 86.8% | CCRF-CEM leukemia 30.2% | MOLT-4 leukemia 51.8% | RPMI-8226 leukemia 44.5% | OVCAR-8 ovarian 24% | OVCAR-5 ovarian 115% | OVCAR-4 ovarian 63.7% | SK-OV-3 ovarian 38.8% | IGROV1 ovarian 44.4% | OVCAR-3 ovarian 49.6% | HS 578T breast 46.3%

COc1ccc2c(c1)c(-c1nc(-c3cn(C)c4ncccc34)cs1)cn2CCCCN1CCCCC1
active: SK-MEL-2 melanoma -31.5% | SN12C renal -79.7% | UO-31 renal -89.4% | TK-10 renal -26.8% | ACHN renal -95.2% | HL-60(TB) leukemia -64.9% | CCRF-CEM leukemia -50.5% | MOLT-4 leukemia -65% | SR leukemia -54.3% | RPMI-8226 leukemia -42% | OVCAR-8 ovarian -65.2% | OVCAR-5 ovarian -69.2% | OVCAR-4 ovarian -6.02% | IGROV1 ovarian -62.5% | OVCAR-3 ovarian -78.4%
inactive: EKVX NSCLC 55.4% | A498 renal 71.8% | SK-OV-3 ovarian 38.5% | HS 578T breast 58.3%

CC1(C)N=C(N)N=C(N)N1c1cccc(CCCCc2ccc(Cl)c(S(=O)(=O)F)c2)c1
inactive: SK-MEL-2 melanoma 52.3% | EKVX NSCLC 51.5% | SN12C renal 30.5% | UO-31 renal 92.4% | TK-10 renal 55.5% | ACHN renal 87.5% | A498 renal 86.1% | HL-60(TB) leukemia 18.8% | CCRF-CEM leukemia 28.1% | MOLT-4 leukemia 38.3% | RPMI-8226 leukemia 45.7% | OVCAR-8 ovarian 19.4% | OVCAR-5 ovarian 49.6% | OVCAR-4 ovarian 50.5% | SK-OV-3 ovarian 72.8% | OVCAR-3 ovarian 47.1% | HS 578T breast 83.9%

CCCCOc1ccc(C(N)Cc2ccccc2)cc1 (stereo not drawn)
inactive: SK-MEL-2 melanoma 107% | EKVX NSCLC 91.8% | SN12C renal 95.4% | UO-31 renal 74.6% | TK-10 renal 98% | ACHN renal 90.5% | A498 renal 65% | HL-60(TB) leukemia 84.7% | CCRF-CEM leukemia 98.5% | MOLT-4 leukemia 85.5% | RPMI-8226 leukemia 80.5% | OVCAR-8 ovarian 97.6% | OVCAR-5 ovarian 95.9% | OVCAR-4 ovarian 107% | SK-OV-3 ovarian 114% | IGROV1 ovarian 88.2% | OVCAR-3 ovarian 102% | HS 578T breast 91%

Cc1ccc(C(=O)NCCCOc2ccc(N3C(N)=NC(N)=NC3(C)C)cc2Cl)cc1S(=O)(=O)F
active: IGROV1 ovarian -28.2%
inactive: SK-MEL-2 melanoma 70.1% | EKVX NSCLC 79.3% | SN12C renal 35.2% | UO-31 renal 105% | TK-10 renal 103% | ACHN renal 110% | A498 renal 118% | HL-60(TB) leukemia 30.2% | CCRF-CEM leukemia 55.1% | MOLT-4 leukemia 119% | SR leukemia 21.4% | OVCAR-8 ovarian 77.2% | OVCAR-5 ovarian 51.6% | OVCAR-4 ovarian 111% | SK-OV-3 ovarian 101% | OVCAR-3 ovarian 121% | HS 578T breast 109%

COC(=O)[C@@H](C)C[C@H](Cc1cn(C)c2ccccc12)NC(=O)c1csc([C@@H](C[C@H](C(C)C)N(C)C(=O)[C@@H](NC(=O)[C@H]2CCCCN2C)C(C)C)OC(C)=O)n1
inactive: SK-MEL-2 melanoma 39% | EKVX NSCLC 46.4% | SN12C renal 23.5% | UO-31 renal 34.1% | TK-10 renal 28.1% | ACHN renal 18.8% | CCRF-CEM leukemia 10.8% | MOLT-4 leukemia 12.8% | SR leukemia 13.2% | RPMI-8226 leukemia 10.5% | OVCAR-8 ovarian 30.1% | OVCAR-5 ovarian 48.7% | OVCAR-4 ovarian 50.5% | SK-OV-3 ovarian 26.8% | IGROV1 ovarian 26.3% | HS 578T breast 22.7%
active: A498 renal -1.42% | HL-60(TB) leukemia -39.1% | OVCAR-3 ovarian -11%

COc1ccc(C(=O)c2cc(OC)c(OC)c(OC)c2)cc1OC(C)=O
inactive: SK-MEL-2 melanoma 47.8% | EKVX NSCLC 68.7% | SN12C renal 29.5% | UO-31 renal 39.6% | TK-10 renal 74.8% | ACHN renal 36.7% | A498 renal 49.8% | CCRF-CEM leukemia 13.8% | MOLT-4 leukemia 13.9% | SR leukemia 11.9% | RPMI-8226 leukemia 20.4% | OVCAR-8 ovarian 15.6% | OVCAR-5 ovarian 57.9% | OVCAR-4 ovarian 57.7% | SK-OV-3 ovarian 24.2% | IGROV1 ovarian 25.6% | HS 578T breast 44.3%
active: HL-60(TB) leukemia -37.1% | OVCAR-3 ovarian 5.13%
